About 83,000 compounds went through this panel and 20% of them were active in at least one assay; those are over-represented in the sample as a whole.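 Method: cells in 96-well plates; compound added at one concentration; 48 h incubation; percent growth measured; values under 10 scored active.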 Activity calls are given as the source filed them.

For the test, the system named is HL-60(TB) leukemia. Kind of test: NCI-60 one-dose screen, 48 h (100 = growth as untreated, 0 = no growth, -100 = all killed). Conditions: 10 µM unless noted.
With `CC[C@]1(O)C[C@@H]2CN(CCc3c([nH]c4ccccc34)[C@@](C(=O)OC)(c3cc4c(cc3OC)N(C)[C@H]3[C@@](O)(C(=O)OC)[C@H](OC(C)=O)[C@]5(CC)C=CCN6CC[C@]43[C@@H]65)C2)C1`, the growth was -7.59% (active). Consider `COc1ccc2cc(C(=O)N3CCC([C@@H](C)C(=O)NCc4ccc5c(c4)OCO5)CC3)[nH]c2c1`, for which the growth is 91% [50 µM] (inactive). In the case of `CCCCN(CCCC)c1ccc(C(=N)c2ccc(N(C)C)cc2)cc1`, the growth was -55.1% (active). `CCC1C[N+]2=C(c3cc(OC)c(OC)cc3CC2)c2c1cc1n2CCc2cc(OC)c(OC)cc2-1` (stereo not given): the growth was 8.26% (active).

On to `N#Cc1c(N)nn(C(=O)c2ccc(NC(=O)c3ccccn3)cc2)c1-c1ccc(Cl)cc1`, for which the growth is 69.1% (inactive).

Turning to `CC(/C=C/c1ccccc1)=N/NC(=O)c1ccncc1`, the growth is 92.2% (inactive).

Turning to `O=C(CCN1C(=O)/C(=C/c2ccc(Cl)cc2)SC1=S)NCCCN1CCOCC1`, the growth is 98.9% (inactive). `C=CCNc1nc(O)c(/C=C2\C=Nc3ncccc32)s1`: the growth was -14.5% (active). In the case of `CCN1C(=O)N(c2ccccc2)C2NC(=S)N(/N=C/C=C/c3ccccc3OC)C21` (stereo not given), the growth is -44.9% (active). Regarding `c1ccc(-c2nc3ccccc3[nH]2)c(OCCCCCOc2ccccc2-c2nc3ccccc3[nH]2)c1`, the growth was 22% (inactive). Turning to `O=C1c2ccccc2C(=O)c2c1cccc2-n1nnc2ccccc21`, the growth was 82.1% (inactive). As to `COc1cccc(CCC2C(=O)CCCC2=O)c1`, the growth is 87.2% (inactive). As for `CCOC(=O)c1ccc(C(=N)N)cc1`, the growth was 103% (inactive). Turning to `Cc1ccc(S(=O)(=O)Oc2ccc3sc4c(CO)ccc(NCCN(C)C)c4c(=O)c3c2)cc1`, the growth was -51.1% [100 µM] (active).

Regarding `C=C1C(=O)O[C@H]2[C@H]1CC/C(CNC(=O)/C=C/c1cc(OC)c(OC)c(OC)c1)=C\CC[C@@]1(C)O[C@@H]21`, the growth is -33.3% (active).

`CCOC(=O)C(O)C(O)(c1ccccc1)c1ccccc1` (stereo not given): the growth was 91.1% (inactive). Regarding `CNC(=O)c1ccccc1CC1(O)c2ccccc2Oc2ccccc21`, the growth is 17.8% (inactive). As to `CCOc1ccc(/C=C(\C#N)c2cc3ccccc3[nH]2)cc1`, the growth was 43.7% (inactive).

Take `COc1cccc(C2C3=C(COC3=O)N(CCO)c3cc4c(cc32)OCCO4)c1` (stereo not given): the growth is -16.1% (active). On to `NC(=O)C1(Nc2ccc(Br)cc2)CCCC1`, for which the growth was 94.8% (inactive).

As to `NC(=S)NN=C1CCCCC1`, the growth was 74.1% (inactive). As to `COc1ccc(-c2nc3sccn3c2/C=C/C(=O)c2cc(F)cc(F)c2)cc1`, the growth was 60.4% (inactive). In the case of `CCN(CC)c1ccc2cc(C(Nc3ccc(C)cc3)c3nnnn3C(C)(C)C)c(=O)oc2c1` (stereo not given), the growth is 89% (inactive). Consider `Clc1ccc(-c2cc(-c3ccccc3)nc(N3CCN(CCCNc4ccnc5cc(Cl)ccc45)CC3)n2)cc1`, for which the growth is -39% (active).

On to `COc1cc(/C=C2\Oc3cc(OCC(=O)c4ccccc4)ccc3C2=O)cc(OC)c1OC`, for which the growth was 118% (inactive). As to `NC1C(N)C(N)C1N` (stereo not given), the growth is 93.8% (inactive). Turning to `Nc1c(Cl)cc(N=Nc2ccccc2)cc1Cl`, the growth is 97.4% (inactive). For the compound `COc1ccc(/C=C/c2c(C(=O)/C=C/c3ccc(Cl)cc3)c(C)nc3ccccc23)cc1`, the growth is 10% (inactive).

Regarding `CCOC(=O)Cn1c(C)c(/C=N/NC(=O)c2cc3c(ccc4ccccc43)o2)c2ccccc21`, the growth is 0.68% (active).

For the compound `C=C(C)[C@@H]1CC[C@]2(C)[C@H](CC=C3[C@@H]4C[C@](C)(C(=O)N5CCN(C)CC5)CC[C@]4(C)CC[C@]32C)[C@@]1(C)CCC#N`, the growth was 22.6% (inactive). As for `Cc1cc2c(C(=O)NCC#N)cccc2n1-c1nc2c(c(NCc3ccccc3)n1)CCCC2`, the growth is -23.5% (active).

Regarding `O=C1c2c(c3c4cccc(F)c4[nH]c3c3ccc4ccccc4c23)C(=O)N1O`, the growth is 31% (inactive). Take `Cn1[nH]cc(/C=N/C(N)=O)c1=O`: the growth is 110% (inactive).

As for `O=C(CCc1nnc(-c2c(Cl)cccc2Cl)o1)c1nc2ccccc2[nH]1`, the growth was -33.8% (active). Consider `CCOC(=O)c1c(C)c2c(n1Cc1ccccc1)CSCC2=O`, for which the growth was 13.3% [100 µM] (inactive).

Regarding `CNc1ccc(Nc2cccc(C)c2)c2c1C(=O)c1ccccc1C2=O`, the growth was 80.6% (inactive). The figure for `COc1cc(-c2nn(-c3cccc(NC(=O)Nc4cc(C(F)(F)F)cc(C(F)(F)F)c4)c3)cc2-c2ccncc2)ccc1Cl` is -20.2% (active).

In the case of `COc1cc2nccc(Oc3ccc(NC(=O)C4(C(=O)Nc5ccc(F)cc5)CC4)cc3)c2cc1OC`, the growth is 8.85% (active). As to `C=C(C)[C@@H]1CC[C@]2(C)CC[C@]3(C)[C@H](CC[C@@H]4[C@@]5(C)CCCNC(C)(C)[C@@H]5CC[C@]43C)[C@@H]12`, the growth is 35.7% (inactive). Take `Cc1cc(Nc2ccc(C(=O)N3CCCC3)cc2)nc(NCCCNc2ccnc3cc(Cl)ccc23)n1`: the growth is 84.4% (inactive).

(Values after PubChem BioAssay (NCI).)
